Among the test systems are DU-145 prostate; K-562 leukemia; MALME-3M melanoma; MDA-MB-231 breast; SF-268 CNS; SF-295 CNS; SF-539 CNS; M14 melanoma; HCT-15 colon; HT29 colon; SNB-75 CNS; SNB-19 CNS; U251 CNS; PC-3 prostate; SK-MEL-5 melanoma; UACC-62 melanoma; LOX IMVI melanoma; SK-MEL-28 melanoma.
Common to all, as to experiment: NCI-60 one-dose screen, 48 h (100 = growth as untreated, 0 = no growth, -100 = all killed)
Common to all, as to conditions: 10 µM unless noted

Each structure is given as a SMILES string. About 83,000 compounds went through this panel and 20% of them were active in at least one assay; those are over-represented in the sample as a whole.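 Cells were grown in 96-well plates and exposed to the test compound at a single concentration for 48 hours; results are reported as percent growth, with values below 10 considered active.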 Unmarked numbers belong to inactive results. Active and inactive are the calls of the source.

Regarding `CC(N)C(Cc1ccc(Cl)cc1)c1ccc(Cl)cc1` (configuration not stated), the growth in the assay on DU-145 prostate is 61%; in the assay on K-562 leukemia it was 0.46% (active); in the assay with MALME-3M melanoma, 80.3%; with MDA-MB-231 breast, 35.5%; with SF-268 CNS, 62.6%; with SF-295 CNS it was 84.9%. For the same molecule, the growth was 80.8% with SF-539 CNS; 47.6% in the assay with M14 melanoma; 69.3% in the assay with HCT-15 colon; -21.9% (active) in the assay with HT29 colon; 48.6% in the assay on SNB-75 CNS; 82.4% with SNB-19 CNS. Besides, the growth is 5.91% (active) in the assay on U251 CNS; 37.5% in the assay with PC-3 prostate; 90.1% in the assay on SK-MEL-5 melanoma; 92.4% in the assay with UACC-62 melanoma; 74.3% in the assay on LOX IMVI melanoma; 62.6% in the assay on SK-MEL-28 melanoma.

Regarding `CCCCCCC1(/C=N/NC(N)=O)NC(=O)NC1=O` (configuration not stated), the growth in the assay on DU-145 prostate was 107%; in the assay on K-562 leukemia it was 102%; with MALME-3M melanoma it was 103%; with MDA-MB-231 breast, 110%; in the assay with SF-268 CNS, 99.3%; in the assay with SF-295 CNS it was 98.1%. Further, the growth is 96.3% in the assay on SF-539 CNS; 97.3% with M14 melanoma; 98.3% in the assay on HCT-15 colon; 76.9% in the assay on HT29 colon; 82.2% in the assay with SNB-75 CNS; 105% in the assay on SNB-19 CNS. In addition, the growth in the assay on U251 CNS is 94.3%; with PC-3 prostate, 91.8%; in the assay with SK-MEL-5 melanoma, 96.9%; in the assay with UACC-62 melanoma, 99%; with SK-MEL-28 melanoma, 106%.

As for `COc1ccc2c(CCCc3ccc(Cl)cc3Cl)c3[n+](cc2c1OC)CCc1cc2c(cc1-3)OCO2`, the growth is 17.9% in the assay on DU-145 prostate; 6.33% (active) with K-562 leukemia; -28.7% (active) with MALME-3M melanoma; -10% (active) with MDA-MB-231 breast; 12.9% in the assay with SF-268 CNS; -19.3% (active) in the assay on SF-295 CNS. The growth is -46.3% (active) with SF-539 CNS; -24.5% (active) with M14 melanoma; 24.4% in the assay on HCT-15 colon; -15.6% (active) with HT29 colon; 15.2% in the assay with SNB-75 CNS; 16.7% in the assay with SNB-19 CNS. For the same molecule, the growth was 3.76% (active) in the assay on U251 CNS; -14.2% (active) in the assay with PC-3 prostate; -99.6% (active) in the assay on SK-MEL-5 melanoma; -80.3% (active) in the assay on LOX IMVI melanoma; -35.6% (active) in the assay on SK-MEL-28 melanoma.

In the case of `Cc1sc2c(c1C)c(=O)nc1c(-c3nc(-c4ccccc4)cs3)n[nH]n12`, the growth in the assay with DU-145 prostate is 104%; in the assay with K-562 leukemia, 94.5%; with MALME-3M melanoma, 98.1%; with MDA-MB-231 breast, 93.3%; in the assay with SF-268 CNS, 96.2%; with SF-295 CNS it was 88.7%. Besides, the growth with SF-539 CNS is 96.3%; in the assay with M14 melanoma, 96.2%; in the assay with HCT-15 colon, 82.4%; in the assay on HT29 colon, 107%; with SNB-75 CNS, 101%; in the assay with SNB-19 CNS, 102%. Also, the growth is 94% in the assay with U251 CNS; 82.1% in the assay on PC-3 prostate; 102% with SK-MEL-5 melanoma; 91.8% in the assay with UACC-62 melanoma; 95.9% in the assay with LOX IMVI melanoma; 106% with SK-MEL-28 melanoma.

Regarding `CCCCN1CCCC[C@@H]1C(=O)N[C@H](C(=O)N(C)[C@H](CCc1nc(C(=O)N[C@@H](Cc2ccccc2)C[C@H](C)C(=O)OC)cs1)C(C)C)C(C)C`, the growth was 92.9% with DU-145 prostate; 22.9% with K-562 leukemia; 45.1% with MALME-3M melanoma; 71.5% in the assay with MDA-MB-231 breast; 84.3% in the assay with SF-268 CNS; 49.4% in the assay on SF-295 CNS. Besides, the growth is 82.8% in the assay on SF-539 CNS; 49.9% in the assay on M14 melanoma; 59.4% with HCT-15 colon; 68.9% in the assay with HT29 colon; 75.2% in the assay on SNB-75 CNS; 57.9% in the assay on SNB-19 CNS. Further, the growth in the assay on U251 CNS is 83.8%; with PC-3 prostate, 35%; in the assay with SK-MEL-5 melanoma it was 53.5%; with UACC-62 melanoma, 43.6%; in the assay with LOX IMVI melanoma it was 80%; in the assay on SK-MEL-28 melanoma, 76.4%.

On to `C[C@@H](C[C@H](CCO)c1cc(C(F)(F)F)cc(C(F)(F)F)c1)c1ccc2ccccc2c1`, for which the growth in the assay on DU-145 prostate was 93.2%; in the assay on K-562 leukemia it was 33%; with MALME-3M melanoma it was 87.9%; with MDA-MB-231 breast, 93.6%; in the assay with SF-268 CNS it was 81.8%; in the assay with SF-295 CNS, 77.8%. Also, the growth in the assay on SF-539 CNS is 94.2%; with M14 melanoma, 79.7%; in the assay on HCT-15 colon it was 76.7%; in the assay with HT29 colon, 71.2%; in the assay with SNB-75 CNS, 88.5%; in the assay with SNB-19 CNS it was 107%. The growth with U251 CNS was 91.5%; in the assay with PC-3 prostate, 83%; in the assay with SK-MEL-5 melanoma it was 105%; in the assay with UACC-62 melanoma it was 90.4%; with LOX IMVI melanoma, 87.3%; in the assay with SK-MEL-28 melanoma, 86.7%.

In the case of `Cc1ccc2oc(=O)cc(-c3cc(-c4cc5ccccc5oc4=O)nc(N)c3C#N)c2c1`, the growth was 61.6% in the assay on DU-145 prostate; 81% with K-562 leukemia; 51.3% in the assay with MALME-3M melanoma; 55.5% in the assay with MDA-MB-231 breast; 48.1% with SF-268 CNS; 63.4% in the assay with SF-295 CNS. In addition, the growth in the assay on SF-539 CNS is 59.8%; in the assay with M14 melanoma it was 85.7%; in the assay with HCT-15 colon, 91.1%; with HT29 colon it was 68.3%; in the assay on SNB-75 CNS, 34%; with SNB-19 CNS, 75.8%. The growth in the assay with U251 CNS is 54.3%; with PC-3 prostate, 69%; in the assay on SK-MEL-5 melanoma it was 60.8%; in the assay on UACC-62 melanoma, 81.5%; in the assay with LOX IMVI melanoma, 78.2%; in the assay on SK-MEL-28 melanoma, 76.7%.

On to `C=CCCCC(=O)CCC(=O)OCC1O[C@@H](O[C@@H]2C(O)[C@@H](OC(C)=O)C(C)O[C@H]2O[C@H](CC=C)CCCCC)C(O)[C@@H](OC(=O)/C(C)=C/C)[C@@H]1OC(=O)/C=C/c1ccccc1` (some centres not stated), for which the growth in the assay on DU-145 prostate is 33.3%; in the assay on K-562 leukemia, 34.3%; in the assay with MALME-3M melanoma, 17.7%; with MDA-MB-231 breast, 4.48% (active); in the assay with SF-268 CNS, 29.2%; with SF-295 CNS, -11.9% (active). Further, the growth in the assay on SF-539 CNS is 14.3%; in the assay with M14 melanoma it was -10.3% (active); with HCT-15 colon it was 20.6%; in the assay on HT29 colon, 0.411% (active); in the assay on SNB-75 CNS, 30.1%; in the assay with SNB-19 CNS, 45.7%. The growth in the assay on U251 CNS was 11%; with PC-3 prostate it was 31.3%; in the assay on SK-MEL-5 melanoma it was -71.5% (active); in the assay with UACC-62 melanoma, 20.1%; in the assay with LOX IMVI melanoma, -52.9% (active); in the assay on SK-MEL-28 melanoma, 33%.

These data come from PubChem BioAssay (NCI).
